KB-V1 MDR tox – kills drug-selected multidrug resistant KB-V1 cells; KB-V1 MDR cells viability, CellTiter-Glo, 72 h; Potency, µM (titrated, usually from 46.1 µM), most hits filed as cytotoxic; actives 3.4% (n = 400,000); further: on the % scale 0 is the no-effect control and ±100 the full control effect; nearly all actives have a fitted effect of over 60% in size
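Cells of the MDR subline KB-V1 are plated, dosed with compound at multiple concentrations, and incubated 72 h at 37 degrees C; CellTiter-Glo is then added and luminescence read after 10 min.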
MCF10A rereplic – induces DNA re-replication in MCF 10a normal breast cells; MCF 10A DNA re-replication, Hoechst nuclear intensity, 48 h; Potency, µM (doses to about 46.1 µM), for inactives: top-dose activity, positive = re-replication, most hits filed as activators; actives 2.9% (n = 350,000); further: % of control where 0% means no effect; nearly all actives have a fitted effect of over 50% in size
SW480 rerep – DNA re-replication induction in SW480 cells | actives 1.8% (n = 340,000) | SW480 DNA re-replication, Hoechst DNA content imaging, 48 h | Potency, µM (doses to about 46.1 µM), inactives show at the highest dose re-replication activation, hits mostly activators; further: % of control where 0% means no effect; nearly all actives have a fitted effect of over 55% in size
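SW480 cells exposed to compounds for 48 hr at 37 C, 5% CO2, then Hoechst-stained 40 min. Nuclear DNA content imaged by fluorescence scanning (405 nm excitation, 500-530 nm emission); re-replication scored as increased high-intensity nuclei.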
HT1080 IDH1KD tx – HT-1080 IDH1 knockdown cell toxicity (counter line); HT-1080 IDH1 knockdown viability, ATP luminescence, 48 h; actives 2% (n = 360,000); Potency, µM (highest dose often 46.1 µM), without a hit: top-dose activity, negative = toxicity, actives largely listed as cytotoxic;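 further: 0% = DMSO wells and -100% = cell-free medium wells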
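% activity derives from luminescence (CellTiter-Glo), normalised to DMSO and no-cell wells. HT-1080-IDH1KD cells, 750/well, had 48 h compound exposure at 37 °C.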
HT1080-NT tox – kills 2HG-producing HT-1080-NT fibrosarcoma cells | HT-1080-NT fibrosarcoma viability, CellTiter-Glo ATP luminescence, 48 h | Potency, µM (doses to about 46.1 µM), for inactives: top-dose activity, negative = less viability, usual class: cytotoxic | actives 1.6% (n = 360,000);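 further: NT is the 2HG producing partner of a matched IDH1 knockdown line; 0% = DMSO-treated cells and -100% = media-only wells without cells; nearly all actives have a fitted effect of over 55% in size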
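HT-1080-NT fibrosarcoma cells (2HG-overproducing), 750 cells/well in RPMI with 5% FBS, dosed after 2 h and incubated 48 h at 37C. CellTiter-Glo luminescence normalized to DMSO and no-cell wells; concentration-response curves fitted and classed.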
KB-3-1 tox – kills parental KB-3-1 adenocarcinoma cells; actives 1.4% (n = 400,000); Potency, µM (series often up to 46.1 µM), hits mostly cytotoxic; KB-3-1 viability, CellTiter-Glo ATP luminescence, 72 h; AID 1347075; further: on the % scale 0 is the no-effect control and ±100 the full control effect; nearly all actives have a fitted effect of over 60% in size
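Using CellTiter-Glo luminescence, growth of non-resistant KB-3-1 adenocarcinoma cells is assessed 72 h after pin-tool compound addition at 37 °C. Normalized responses across the concentration series yield fitted curves.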
An asterisk follows results filed as active; i = inactive; ? = inconclusive; · = no result shown; [ ] = another dose, or the depositor's remark. Compounds with a hit are over-represented: about 7.9% of the library has one in this group of screens. The call rests on the fitted dose curve; in most records, active means well fitted curve in the direction sought with a large enough effect; inconclusive means small, poorly fitted or top-dose-only effect, or another doubt; inactive means no such curve, though single readings can be large; an effect the other way counts as inactive or inconclusive. Potency means the concentration at half of the fitted maximal effect.

SMILES | KB-V1 MDR tox | MCF10A rereplic | SW480 rerep | HT1080 IDH1KD tx | HT1080-NT tox | KB-3-1 tox
O=C(c1cccc2cccc(O)c12)N1CCCCC1 | i | -7% | -15% | 9% | 2% | i
O=C(CSC(=S)N1CCCC1)Nc1ccc(Br)cc1Cl | i | 21% | 7% | -7% | -1% | i
CCN(CC)CC(=O)Nc1ccc(-c2nc3cc(NC(=O)CN(CC)CC)ccc3o2)cc1 | 18µM* | -1% | -3% | -3% | -3% | ?
O=C(NCc1cccc(C(F)(F)F)c1)c1cc(Cl)ccc1Cl | i | 1% | 10µM* | 1% | 8% | i
CC(=O)c1c(C)nn(CC(O)COc2ccc3c(c2)CCC3)c1C (centres undefined) | 10µM* | -2% | 7% | -13% | ? | i
CCOc1ccccc1C1CC(=O)Nc2cc(OC)c(OC)c(OC)c21 (centres undefined) | ? | 21% | -4% | 13% | 8% | i
CC1CC(C)CN(CCCOc2ccccc2[N+](=O)[O-])C1 (centres undefined) | ? | -1% | 3% | 4% | 1% | i
Fc1ccc(N/N=C/c2ccncc2)c(F)c1 | ? | 2% | -7% | 27% | -20% | i
CCn1c(-c2csc3ccccc23)n[nH]c1=S | 7.3µM* | 1% | -3% | -1% | -2% | 18µM*
COc1ccc(C(=O)N2CCN(S(=O)(=O)c3ccc(C)cc3)CC2)cc1S(=O)(=O)N1CCOCC1 | i | -2% | ? | 14% | 1% | i
COc1ccc(NC(C)C(=O)Nc2ccc(C#N)cc2)cc1Cl (centres undefined) | 21µM* | 7% | -9% | ? | ? | i
COc1ccc(C(=O)Nc2ccc(C)cn2)c(OC)c1 | 16µM* | 14% | -2% | -8% | ? | ?
Cc1ccc(-n2ncc(C(=O)Nc3ccc(Cl)cc3)c2C2CCNCC2)cc1C | i | 0% | 5% | ? | 21µM* | i
CN(CCCNC(=O)C1CCC(=O)N1Cc1ccccc1Cl)c1ccccc1 (centres undefined) | 23µM* | 13% | 5% | -16% | -2% | i
O=C(Cc1ccccc1)NNc1ccc2ccccc2c1 | i | 16% | -8% | 3.7µM* | ? | ?
CN(C)/C=N/c1ncc(-c2ncc(C(F)(F)F)cc2Cl)cn1 | 10µM* | -48% | 11% | 12% | 15% | ?
COc1ccc(C(CNC(=O)COc2ccccc2C)N2CCOCC2)cc1 (centres undefined) | 18µM* | 0% | 3% | 12% | 1% | i
CN(CC(=O)O/N=C(\N)c1ccc(Br)cc1)S(=O)(=O)c1ccccc1 | i | -13% | -12% | 1% | 1% | i
CCCCS(=O)(=O)Nc1ccc2c(c1)ncn2C1CCCCC1 | ? | 23µM* | 3% | 8% | 8% | i
CCN(CC)c1ccc(NC(=O)CSc2nc(C3CC3)nc3ccccc23)cc1C | 6.5µM* | 6.5µM* | 8.2µM* | 6.5µM* | 9.2µM* | 4.6µM*
Cc1ccc(-c2csc3ncnc(N4CCN(C(=O)c5ccco5)CC4)c23)cc1 | 21µM* | 22% | 6% | ? | ? | i
O=C(N/N=C/c1ccc([N+](=O)[O-])o1)c1cc2c(ccc3ccccc32)o1 | i | 2.6µM* | ? | 8% | 0% | i
C=CCO/N=C/C1C(=O)CC(C)(C)CC1=O | i | -1% | -4% | 2% | 23% | i
COc1ccc(-c2cc(C(F)(F)F)nc(S(=O)(=O)CCCC(=O)Nc3cccnc3Cl)n2)cc1OC | i | 12µM* | 3% | 10µM* | ? | i
c1ccc2[nH]c(-c3ccc4c(c3)OCO4)nc2c1 | 13µM* | 9% | ? | 26µM* | 26µM* | ?
SMILES | KB-V1 MDR tox | MCF10A rereplic | SW480 rerep | HT1080 IDH1KD tx | HT1080-NT tox | KB-3-1 tox
C[C@@H]1NC(=O)[C@H](CCC(N)=O)NC(=O)c2cc([N+](=O)[O-])cc(I)c2NCC[C@@H](C(N)=O)NC1=O | ? | 4% | -2% | 6% | 6% | i
Cc1ccc(Cc2c(C3CCCCC3)nc3ccc(C)cn23)cc1 | i | · | · | ? | ? | i
CCCCN(C)CCNC(=O)c1cc2c(-c3ccccc3F)nn(C)c2s1 | i | 5% | -1% | ? | 18µM* | i
CCOC(=O)/C=C1/SCC(=O)N1CC(=O)Nc1ccc2c(c1)CCC2 | i | 0% | 9% | -3% | 3% | i
O=[N+]([O-])c1ccc(N/N=C/c2cccc(O)c2)cc1 | i | 18µM* | ? | ? | ? | i
COc1ccc(CCNS(=O)(=O)c2ccc(N3CCCC3=O)cc2)cc1 | i | ? | 0% | -6% | -8% | i
O=C(O)c1cccc(NC(CNS(=O)(=O)c2ccc(Cl)cc2)c2ccccc2)c1 (centres undefined) | i | 13% | 2% | -19% | 0% | i
O=C(c1[nH]c(C(F)(F)F)nc1-c1ccccc1)N1CCN(CCN2CCOCC2)CC1 | i | · | · | 16% | 27% | ?
CC(C)Cn1cnc2c(c(-c3ccccc3)c(-c3ccccc3)n2Cc2ccco2)c1=N | ? | ? | ? | 16µM* | ? | ?
COc1ccc(NC(=O)c2cnc(SC)nc2)cc1 | ? | ? | ? | ? | ? | 16µM*
Cn1cc(S(=O)(=O)N2CCOCC2)cc1C(=O)Nc1ccc(Cl)cc1 | i | 11% | ? | 2% | 0% | i
COCCCNC(=S)N1CCN(S(=O)(=O)c2ccc(OC)cc2)CC1 | i | -2% | -3% | 0% | -1% | ?
COc1cc2c(cc1NC(=O)CSc1ccc(C)cc1)oc1ccccc12 | i | ? | 21% | 6% | 0% | i
OC(COCc1ccc2c(c1)OCO2)CN1CCC(Cc2ccccc2)CC1 (centres undefined) | ? | ? | -2% | ? | 0% | i
CC(C)(C)c1ccc(CC(=O)N2CCC2(C)C(=O)NS(=O)(=O)c2cccc(Cl)c2)cc1 (centres undefined) | i | · | · | 8% | -5% | i
CCC(c1nnnn1CCOC)N1CCN(Cc2ccccc2OC)CC1 (centres undefined) | ? | 3% | 12% | 14%[9.24 µM] | 11% | i
CCOC(=O)Nc1oc2ccccc2c(=O)c1CN1CCOCC1 | i | 16µM* | -4% | -9% | -12% | i

Screening data from PubChem.
